# Results reported in PubChem BioAssay (NCI).
# About 83,000 compounds went through this panel and 20% of them were active in at least one assay; those are over-represented in the sample as a whole.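 Activity criterion: percent growth below 10, measured after cells in 96-well plates were exposed to a single compound concentration for 48 hours.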 Active and inactive are the calls of the source.
# System: NCI/ADR-RES ovarian
# Experiment: NCI-60 one-dose screen, 48 h (100 = growth as untreated, 0 = no growth, -100 = all killed)
# Settings: 10 µM unless noted
row,SMILES,growth
1,CCn1c(-c2cc3c([nH]c4ccccc43)c(-c3cccc(O)c3)n2)n[nH]c1=S,64.8% (inactive)
2,CCN(CC)c1ccc(/C=N/NC(=O)Cc2ccc(Nc3ccnc(C(F)(F)F)c3)cc2)c(O)c1,18.3% (inactive)
3,COc1ccc2c(c1)c(-c1nc(-c3c[nH]c4ncccc34)cs1)cn2CCCN1CCOCC1,43.4% (inactive)
4,CNC(C)[C@H]1CCC2C3CC=C4C(=O)[C@@H](NC(=O)C=C(C)C)CC[C@]4(C)C3CC[C@@]21C (some centres not stated),39.1% (inactive)
5,CN(Cc1ccccc1)c1nc(Cl)c(C2CC(c3ccccc3)=NN2c2ccccc2)s1 (configuration not stated),98.1% (inactive)
6,N#CC1=C(N)Oc2ccc3ccccc3c2C1c1ccc([N+](=O)[O-])cc1 (configuration not stated),94.6% (inactive)
7,COc1ccc(C(=O)Cn2c(C(=O)c3ccc(OC)cc3)nc3ccccc32)cc1,-24.1% (active)
8,CC1C(/C=N/NC(N)=S)C(C#N)(C#N)C1(C#N)C#N (configuration not stated),110% (inactive)
9,O=C(Cc1ccc(/C=C/C(=O)c2ncc[nH]2)cc1)Nc1cc(C(F)(F)F)cc(C(F)(F)F)c1,102% (inactive)
10,CCOC(=O)c1ccccc1-c1c2ccc(=[N+](C)C)cc-2oc2cc(N(C)C)ccc12,102% (inactive)
11,CCN1C(=O)N(CC)C2C1NN=c1s/c(=C\c3ccc(C(F)(F)F)cc3)c(=O)n12 (configuration not stated),2.84% (active)
12,Cc1nn(-c2ccccc2)c(N)c1N=C1NC(=O)/C(=C/c2ccc(Br)cc2)S1,77.7% (inactive)
13,O=C(c1c[nH]c2ccccc12)c1n[nH]c(=S)n1-c1cccc(Br)c1,106% (inactive)
14,Cc1ccc(/C=C/C(=O)Nc2ncc(Cc3ccc(F)cc3)s2)o1,55.7% (inactive)
15,O=C1/C(=C\c2cccc3nccnc23)SC(=S)N1CCc1ccc(O)cc1,96.9% (inactive)
16,COc1cccc(/C=C/C(=O)c2cccc(Nc3nc(Nc4ccccc4)nc(Nc4ccccc4)n3)c2)c1,83.4% (inactive)
17,C=C1C(=O)O[C@H]2[C@H]1CC/C(COC(=O)c1cc3cc(Cl)ccc3[nH]1)=C\CC[C@@]1(C)O[C@@H]21,-35.3% (active)
18,COc1ccc(Cn2cc(C(=O)N=Nc3c(O)[nH]c4c(C)cccc34)nn2)cc1,71.2% (inactive)
19,NC(=O)c1cnc(Nc2cccc(N)c2)nc1NCCCNC(=O)C1CCC1,108% (inactive)
20,CC1=C2[C@@H](CC1)[C@]1(C)O[C@@](C3CCCCC3)(C[C@H]1OC(=O)CO)[C@H]2OC(=O)/C=C/c1ccccc1,-2.43% (active)
21,O=C(Nc1cnc(Nc2ccc(N3CCOCC3)nc2)nc1Oc1ccc(C(F)(F)F)cc1)c1ccncc1,86% (inactive)
22,Cc1c2cccnc2c(C)c2c1c1cc(CO)ccc1n2C,24.2% (inactive)
23,CCN1CCN(CC(=O)Nc2ccc(-c3cn4c(n3)sc3cc(Oc5ccnc(C(=O)NC)c5)ccc34)cc2)CC1,89% (inactive)
24,COc1cc(OC)c2sc(-c3ccc(-n4cncc4-c4cc(OC)c(OC)c(OC)c4)cc3)nc2c1,60.6% (inactive)
25,Ic1ccccc1I,101% (inactive)
26,CCC1S/C(=N\N=C(\C)c2cc3cc(Cl)ccc3o2)N(c2ccccc2)C1=O (configuration not stated),90.8% (inactive)
27,CN(CCCNC(=O)CCOCCOCCOCCNC(=O)Cc1ccc2ccc3cccc4ccc1c2c34)CCCNc1cc(-c2ccc3ccccc3c2)nc2ccccc12,8.51% (active)
